The source of these data is ChEMBL document CHEMBL3433997, “St. Jude Leishmania screening dataset” (2016).

The target of this assay is Solute carrier family 2, facilitated glucose transporter member 1 (Homo sapiens) (UniProt P11166). The assay is described as follows: ST_JUDE_LEISH: Cytotoxicity at 2uM final concentration against transgenic Leishmania Mexicana promastigotes LmGLUT1 that are glucose transport deficient and complemented with the human glucose transporter GLUT1. Activity is measured by DNA content using SYBR green in vitro. It counts as functional.
Sequence of Solute carrier family 2, facilitated glucose transporter member 1 (Homo sapiens) (P11166 whole entry): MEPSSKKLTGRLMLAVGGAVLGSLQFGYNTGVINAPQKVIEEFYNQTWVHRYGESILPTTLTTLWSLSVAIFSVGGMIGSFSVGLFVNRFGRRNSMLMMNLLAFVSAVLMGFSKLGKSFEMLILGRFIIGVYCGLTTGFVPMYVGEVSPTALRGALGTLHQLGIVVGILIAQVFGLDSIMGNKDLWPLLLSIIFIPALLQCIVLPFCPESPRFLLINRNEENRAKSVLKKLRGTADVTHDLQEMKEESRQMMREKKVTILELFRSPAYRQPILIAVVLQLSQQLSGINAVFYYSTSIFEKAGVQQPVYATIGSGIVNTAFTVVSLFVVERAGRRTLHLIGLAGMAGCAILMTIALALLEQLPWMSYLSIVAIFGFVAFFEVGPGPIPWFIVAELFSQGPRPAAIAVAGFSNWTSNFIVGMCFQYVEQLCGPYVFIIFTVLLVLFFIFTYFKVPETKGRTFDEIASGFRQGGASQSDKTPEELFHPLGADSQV
For the compound `CC(C)C[C@H]1c2[nH]c3ccc(Cl)cc3c2CCN1C(=O)CCc1ccccc1`, the inhibition (in general, the change of the read-out against control, counted positive when it falls) is 3.74%.
Turning to `Cc1ccccc1C1CCN(C2CCC(NC(=O)c3cc4cc(C(C)C)ccc4[nH]3)CC2)CC1` (stereo not given), the inhibition came out at 1.91%.
As for `NCC(=O)Nc1cccc(Nc2nccc(-c3c(-c4cccc(NC(=O)c5ccccc5)c4)nn4ccccc34)n2)c1`, the inhibition turned out to be 3.36%.
Then `CC(C)(C)OC(=O)N1CCN(c2ccccc2NC(=O)c2cccc(C(F)(F)F)c2Oc2ccc(F)cc2)CC1`, with -1.41%.
Then `CC1CN(Cc2ccc(-c3ccc(-c4nc5cc(F)ccc5[nH]4)s3)cc2)CC(C)O1` (stereo not given), with 5.96%.
Then `CN1CCCN(Cc2ccc(-c3ccc(NC(=O)c4cccc(C#N)c4)cc3)cc2)CC1`, with 2.3%; and `COc1ccc(NC(=O)[C@H](CC(C)C)Nc2cc(C)nc(NCCc3ccccc3)n2)cc1`, with 3.57%; and `O=C(Nc1cccc(-c2ccc(-c3nc4cc(C(F)(F)F)ccc4[nH]3)cc2)c1)c1ccncc1`, with 6.22%.
Take `CS(=O)(=O)c1ccc(CNCc2cccc(-c3ccc(-c4nc5cc(C(F)(F)F)ccc5[nH]4)cc3)c2)cc1`: the inhibition came out at 5.51%.
For `C=C(C)COc1ccc(-c2n[nH]c(C(F)(F)F)c2-c2ccccc2OC)c(O)c1`, the inhibition is 8.67%.
Consider `CN(C)CCN(Cc1ccc(-c2ccc(CNCCc3ccccc3)cc2)nc1)C(=O)CCC1CCCC1`, for which the inhibition is 3.68%.
Then `COc1cc2nc(N(C)C)nc(Nc3ccc(OCc4ccccc4)cc3)c2cc1OC`, with 0.24%; and `COc1cc(Cc2cnc(N)nc2N)cc(OCCCCC#N)c1OC`, with 2.09%.
Turning to `Fc1ccc2[nH]c(-c3ccc(-c4ccc(CNCCc5ccncc5)cc4)cc3)nc2c1`, the inhibition came to 4.9%.
As to `O=C(Cc1ccc(NC(=O)c2ccc(O)c(-c3ccc(Cl)c(Cl)c3)c2)cc1)NCCc1ccc(Cl)c(Cl)c1`, the inhibition is 2.01%.
In the case of `Cc1ccc2c(-c3ccc([N+](=O)[O-])o3)cc(C)nc2c1` it was 54.3%.
Then `CCCCN(C(=O)c1ccccc1C)c1nnc(-c2ccccc2C)s1`, with 2.08%; and `COc1ccc(-c2cccc(NC(=O)c3cccc(Cl)c3)c2)cc1CN1CCCC1`, with 7.71%; and `Cc1cccc2nc(-c3ccc(-c4ccc(NC(=O)CN5CCN(C)CC5)cc4)cc3)[nH]c12`, with 2.26%.
In the case of `CCOC(=O)c1cc(C(=O)NCCCCN2CCC(c3ccc4c(c3OC)CCCC4)CC2)ccc1-c1ccc(C(F)(F)F)cc1` it was -2.37%; in that of `CN(c1ccccc1)S(=O)(=O)c1cccc(NC(=O)c2ccc(-n3ccnc3)c([N+](=O)[O-])c2)c1`, 2.91%.
On to `Cc1ccnc(NC(c2cccc(Cl)c2Cl)c2ccc3cccnc3c2O)c1` (stereo not given), for which the inhibition is 2.69%.
Then `COc1ccccc1CNc1ccnc(NCCc2cccc(C(F)(F)F)c2)n1`, with 7.85%; and `Cc1ccc2c(c1)c(-c1ccccc1)c(-c1ccccc1)n2CC(O)CN1CCN(CC=Cc2ccccc2)CC1` (stereo not given), with 0.38%; and `OC(CNCc1ccccc1OCc1ccccc1)c1cc(C(F)(F)F)cc(C(F)(F)F)c1` (stereo not given), with 8.75%.
Then `COc1ccc(CN(C)CCCOc2ccc(NC(=O)C=Cc3ccc(C(C)(C)C)cc3)cc2)cc1OC`, with 13.9%; and `CCc1c[nH]c2c(N3CCCC3=O)cc(C(=O)N[C@@H](Cc3ccccc3)[C@H](O)CNC3CCCCC3)cc12`, with 7.8%; and `O=C(Nc1ccc(-c2csc(-c3nc4ccccc4[nH]3)c2)cc1)Nc1ccsc1`, with 1.71%.
Turning to `CNC(=O)c1cnc(Nc2ccc(N3CCN(C)CC3)c(C)c2)nc1NC`, the inhibition is -0.78%.
Consider `CC(=O)Nc1ccc(C(=O)NC2CCN(c3ccnc4cc(Cl)ccc34)C2)cc1` (stereo not given), for which the inhibition turned out to be 0.36%.
Then `CCCCCCCNC(=O)NCC1CCCN(CCCCCNC(=O)/C=C/c2ccc(Cl)c(Cl)c2)C1` (stereo not given), with 1.71%; and `N#Cc1cccc(-c2nc(NCc3cccc(C(F)(F)F)c3)nn2-c2cccc(C(F)(F)F)c2)c1`, with 1.68%; and `CC(=O)Nc1ccc(C(=O)Nc2cccc(-c3csc(-c4nc5ccccc5[nH]4)c3)c2)cn1`, with 0.54%.
Take `CCCCN(C(=O)c1ccccc1Cl)c1nnc(-c2ccccc2C)s1`: the inhibition was -1.28%.
Then `Cc1ccc(NC(=O)c2cccc(CN3CCCN(Cc4cccc(O)c4)CC3)c2)cc1F`, with 7.48%; and `COC(=O)Nc1ccc(-c2ccc(C(=O)NC3CCN(C[C@H](O)c4ccnc5ccc(OC)cc45)CC3)cc2)c(C)c1`, with 0.51%; and `COc1ccc(CCNCCCCCNCCCc2ccc(Cl)cc2)cc1OC`, with -1.33%.
As for `CCOc1cc(C(=O)Nc2ccccc2N2CCN(S(C)(=O)=O)CC2)cc(OCC)c1OCC`, the inhibition came out at 3.72%.
Then `COc1cc2nc(NCCCO)nc(Nc3ccc(Oc4ccccc4)cc3)c2cc1OC`, with 6.51%; and `N=C(Nc1cccc(Cc2ccccc2)n1)Nc1ncccn1`, with 2.06%.
